Test results reported in PubChem BioAssay AID1159580 (chemical genetic matrix, 2015).
The campaign covered roughly 5,500 compounds. About 2,000 (36%) were called active. Another 18% or so got no clear call; they are omitted. The list shows a part of the results. Unmarked numbers belong to inactive results. Cut-off read from the data, not from the text of the source: active = normalized growth mostly below about 0.91 (no sharp cut-off); inconclusive = no clear call, values can overlap the other calls; inactive = mostly above about 0.92.

Assay: chemical genetic growth profiling, strain panel (AID 1159580);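 note: tested at 20 µM; growth read once vehicle control cultures reached saturation at 30 °C; 1 = growth at the plate median or of vehicle wells; lower values mean less growth of the strain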
Conditions: S. cerevisiae deletion strains, growth OD

Cc1coc2c1C(=O)C(=O)c1c-2ccc2c1CCCC2(C)C
normalized growth (locus YAL021C, strain ccr4, active compounds read low): 0.912 | normalized growth (locus YAL026C, strain drs2, active compounds read low): 0.869 (active) | normalized growth (locus YAL030W, strain snc1, active compounds read low): 0.936 | normalized growth (locus YBL061C, strain skt5, active compounds read low): 0.968 | normalized growth (locus YBR009C, strain hhf1, active compounds read low): 0.882 (active) | normalized growth (locus YBR023C, strain chs3, active compounds read low): 0.951 | normalized growth (locus YBR171W, strain sec66, active compounds read low): 0.916 | normalized growth (locus YBR231C, strain swc5, active compounds read low): 0.815 (active) | normalized growth (locus YBR279W, strain paf1, active compounds read low): 0.944 | normalized growth (locus YCL011C, strain gbp2, active compounds read low): 0.913 | normalized growth (locus YCL016C, strain dcc1, active compounds read low): 0.904 (active) | normalized growth (locus YCL061C, strain MRC1, active compounds read low): 0.91 (active) | normalized growth (locus YCL069W, strain vba3, active compounds read low): 0.95 | normalized growth (locus YCR088W, strain abp1, active compounds read low): 0.955 | normalized growth (locus YDL005C, strain med2, active compounds read low): 0.945 | normalized growth (locus YDL040C, strain nat1, active compounds read low): 0.948 | normalized growth (locus YDR001C, strain nth1, active compounds read low): 0.949 | normalized growth (locus YDR069C, strain doa4, active compounds read low): 0.925 | normalized growth (locus YDR137W, strain rgp1, active compounds read low): 0.439 (active) | normalized growth (locus YDR159W, strain sac3, active compounds read low): 0.582 (active) | normalized growth (locus YDR195W, strain ref2): 0.989 | normalized growth (locus YDR297W, strain sur2, active compounds read low): 0.951 | normalized growth (locus YDR334W, strain swr1, active compounds read low): 0.923 | normalized growth (locus YDR335W, strain msn5, active compounds read low): 0.929 | normalized growth (locus YDR392W, strain spt3, active compounds read low): 0.196 (active) | normalized growth (locus YEL003W, strain gim4, active compounds read low): 0.903 (active) | normalized growth (locus YEL037C, strain rad23, active compounds read low): 0.947 | normalized growth (locus YEL061C, strain CIN8 (second series), active compounds read low): 0.905 (active) | normalized growth (locus YER015W, strain faa2, active compounds read low): 0.951 | normalized growth (locus YER016W, strain bim1, active compounds read low): 0.926 | normalized growth (locus YER111C, strain swi4, active compounds read low): 0.953 | normalized growth (locus YER155C, strain BEM2 (second series), active compounds read low): 0.592 (active) | normalized growth (locus YFR010W, strain ubp6, active compounds read low): 0.902 | normalized growth (locus YGL167C, strain pmr1, active compounds read low): 0.946 | normalized growth (locus YGL173C, strain kem1, active compounds read low): 0.97 | normalized growth (locus YGL227W, strain vid30, active compounds read low): 0.962 | normalized growth (locus YGL240W, strain doc1, active compounds read low): 0.801 (active) | normalized growth (locus YGL253W, strain hxk2, active compounds read low): 0.828 (active) | normalized growth (locus YHR013C, strain ard1, active compounds read low): 0.815 (active) | normalized growth (locus YHR027C, strain rpn1, active compounds read low): 0.957 | normalized growth (locus YHR030C, strain SLT2, active compounds read low): 0.81 (active) | normalized growth (locus YHR079C, strain IRE1, active compounds read low): 0.859 | normalized growth (locus YHR142W, strain chs7, active compounds read low): 0.868 (active) | normalized growth (locus YJL092W, strain hpr5, active compounds read low): 0.94 | normalized growth (locus YJL095W, strain BCK1 (second series), active compounds read low): 0.925 | normalized growth (locus YJL095W, strain BCK1, active compounds read low): 0.855 (active) | normalized growth (locus YJL115W, strain asf1, active compounds read low): 0.953 | normalized growth (locus YJL129C, strain trk1, active compounds read low): 0.738 (active) | normalized growth (locus YJL154C, strain vps35, active compounds read low): 0.957 | normalized growth (locus YJL164C, strain tpk1, active compounds read low): 0.927 | normalized growth (locus YJL166W, strain qcr8, active compounds read low): 0.94 | normalized growth (locus YJL187C, strain SWE1, active compounds read low): 0.965 | normalized growth (locus YJR066W, strain TOR1, active compounds read low): 0.835 | normalized growth (locus YKL160W, strain elf1, active compounds read low): 0.886 (active) | normalized growth (locus YKR026C, strain gcn3, active compounds read low): 0.943 | normalized growth (locus YKR091W, strain srl3, active compounds read low): 0.946 | normalized growth (locus YLL001W, strain dnm1, active compounds read low): 0.886 (active) | normalized growth (locus YLL026W, active compounds read low): 0.936 | normalized growth (locus YLL041C, strain sdh2, active compounds read low): 0.958 | normalized growth (locus YLR027C, strain aat2, active compounds read low): 0.911 (active) | normalized growth (locus YLR113W, strain HOG1, active compounds read low): 0.821 (active) | normalized growth (locus YLR221C, strain rsa3, active compounds read low): 0.873 (active) | normalized growth (locus YLR258W, strain gsy2, active compounds read low): 0.964 | normalized growth (locus YLR262C, strain YPT6 (second series), active compounds read low): 0.485 (active) | normalized growth (locus YLR320W, strain mms22, active compounds read low): 0.79 (active) | normalized growth (locus YLR342W, strain FKS1, active compounds read low): 0.904 (active) | normalized growth (locus YLR357W, strain rsc2, active compounds read low): 1.07 | normalized growth (locus YLR370C, strain arc18, active compounds read low): 0.927 | normalized growth (locus YLR384C, strain iki3, active compounds read low): 0.96 | normalized growth (locus YML120C, strain ndi1, active compounds read low): 0.905 (active) | normalized growth (locus YMR058W, strain fet3, active compounds read low): 0.913 | normalized growth (locus YMR125W, strain sto1, active compounds read low): 0.975 | normalized growth (locus YMR129W, active compounds read low): 0.938 | normalized growth (locus YMR205C, strain PFK2, active compounds read low): 0.735 (active) | normalized growth (locus YMR231W, strain pep5, active compounds read low): 0.953 | normalized growth (locus YNL071W, strain lat1, active compounds read low): 0.766 (active) | normalized growth (locus YNL183C, strain NPR1, active compounds read low): 0.82 (active) | normalized growth (locus YNL209W, strain ssb2, active compounds read low): 0.954 | normalized growth (locus YNL248C, strain rpa49, active compounds read low): 1.03 | normalized growth (locus YNL322C, strain KRE1 (second series), active compounds read low): 0.949 | normalized growth (locus YNR049C, strain mso1, active compounds read low): 0.954 | normalized growth (locus YOR001W, strain rrp6, active compounds read low): 0.927 | normalized growth (locus YOR070C, strain gyp1, active compounds read low): 0.911 (active) | normalized growth (locus YOR080W, strain dia2, active compounds read low): 0.949 | normalized growth (locus YOR083W, strain WHI5, active compounds read low): 0.928 | normalized growth (locus YOR106W, strain vam3, active compounds read low): 0.852 (active) | normalized growth (locus YOR231W, strain MKK1, active compounds read low): 0.867 | normalized growth (locus YOR265W, strain rbl2, active compounds read low): 0.948 | normalized growth (locus YOR270C, strain vph1, active compounds read low): 0.809 | normalized growth (locus YOR290C, strain snf2, active compounds read low): 0.958 | normalized growth (locus YPL051W, strain arl3, active compounds read low): 0.913 (active) | normalized growth (locus YPL078C, strain atp4, active compounds read low): 0.853 (active) | normalized growth (locus YPL106C, strain sse1, active compounds read low): 0.852 | normalized growth (locus YPL240C, strain hsp82, active compounds read low): 0.944 | normalized growth (locus YPL256C, strain CLN2, active compounds read low): 0.894
